Laboratory results reported in PubChem BioAssay AID364 (The Scripps Research Institute Molecular Screening Center, 2006).
Hit rate of the full screen: of about 3,300 compounds, about 50 (2%) were called active. The list is a sample of the results. Results with a measured potency or affinity are listed apart. Values without a mark were called inactive.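 Rule for the calls: active = concentration giving half-maximal inhibition at or below 20 micromolar; inactive = half-maximal concentration above 20 micromolar, or not dose tested.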

assay: Jurkat cell viability reduction – Jurkat E6.1, NIH starter set, primary screen (AID 364); conditions: Jurkat E6.1 viability, ATP luminescence, 48 h; at 4 µM; active compounds read high;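 note: 100% = cells treated with 4 µM doxorubicin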

Structure (SMILES)	inhibition
CCCOc1ccc(N2C(=O)CC(N(CCC)C(=O)CCC(=O)O)C2=O)cc1 (stereo unspecified)	-0.8%
COc1cccc(/C(O)=C2/C(=O)C(=O)N(CCN(C)C)C2c2ccc(Br)cc2)c1 (stereo unspecified)	-1.9%
CCOc1ccc(Br)cc1CC(=O)O	13.6%
O=C(C(c1ccccc1)N1CCOCC1)N1CCOCC1 (stereo unspecified)	-13.4%
Cc1cc2c(c(=O)n1Cc1ccccn1)C(c1ccc3c(c1)OCO3)C(C#N)=C(N)O2 (stereo unspecified)	-0.2%
CCCCCOc1ccc(Cl)cc1CN1CCOCC1	-0.4%
COc1cccc(C2/C(=C(\O)c3ccc(OC)c(OC)c3)C(=O)C(=O)N2c2cc(C)on2)c1 (stereo unspecified)	-14.4%
Cc1cc(C)nc(N(C#N)S(=O)(=O)c2ccccc2Cl)n1	1%
COc1ccc(NC(=O)CSC2=C(C#N)C(c3ccco3)C3=C(CCCC3=O)N2)c(OC)c1 (stereo unspecified)	1.6%
COc1ccc(OC)c(NC(=O)CSC2=C(C#N)C(c3ccco3)C3=C(CCCC3=O)N2)c1 (stereo unspecified)	4.8%
Cc1c(N2C(=O)SC(CC(=O)O)C2=O)c(=O)n(-c2ccccc2)n1C (stereo unspecified)	-2.7%
CC(=O)C1(C)OC(N)=C(C#N)C(c2ccccc2)C1(C#N)C#N (stereo unspecified)	5.6%
COc1ccc(N2C(=O)C3C(C2=O)C2C=CC3C23CC3)c(OC)c1 (stereo unspecified)	0.8%
COc1ccccc1NC(=O)Nc1nnc(C(C)C)s1	9.4%
COc1ccc(OC)c(C2=Nn3c(nnc3C3CCCCC3)SC2)c1	5.2%
c1ccc(-c2nnc3n2N=C(c2ccc4c(c2)OCO4)CS3)nc1	-6.9%
CC(=O)[C@H]1[C@@H]2C(=O)N(c3cccc(Cl)c3)C(=O)[C@@H]2[C@H]2c3ccccc3C=CN21	-1.9%
CCOC(=O)CNS(=O)(=O)c1cc(-c2nn(C)c(=O)c3ccccc23)ccc1C	1.1%
C=C(C)CC1N(c2cccc(OC)c2)C(=O)[C@@H]2C(C(=O)O)[C@H]3C=C[C@@]12O3 (stereo partly specified)	5.9%
CCCCOc1ccc(C(=O)Nc2ccc(N3CCN(C(C)=O)CC3)cc2)cc1	6.7%
COc1ccc(C(=O)CSC2=C(C#N)C3(CCCCC3)C(C#N)=C(N)N2)cc1	4.2%
N#CC1=C(N)NC(SCc2ccc(Cl)cc2)=C(C#N)C12CCCCC2	7.9%
Cc1csc(SCCn2c(Br)nc3c2c(=O)[nH]c(=O)n3C)n1	-4.7%
N#CC1=C(N)C(C#N)(C#N)[C@H](c2ccncc2)[C@H]2CN(C(=O)OCc3ccccc3)CC=C12	2.4%
COCCOC(=O)c1c(C)nc(SCC(=O)Nc2ccc(C)cc2)c(C#N)c1-c1ccco1	13.5%
O=C(CSc1nnc(-c2ccco2)c(-c2ccco2)n1)Nc1ccccc1	0.1%

Structure (SMILES)	inhibition
C=CCN(C)CCCNC(=O)/C=N/O	2.4%
CN(CCOC(=O)c1ccc2c(c1)OCCO2)Cc1ccccc1	-9.3%
O=C(CC(c1ccco1)S(=O)(=O)c1ccccc1)c1ccc(F)cc1 (stereo unspecified)	-1%
COc1cc(-c2nn3c(-c4cccnc4)nnc3s2)cc(OC)c1OC	3.2%
c1cncc(-c2nnc3sc(-c4ccco4)nn23)c1	7.6%
Cc1c(NS(=O)(=O)c2cccc3nsnc23)c(=O)n(-c2ccccc2)n1C	-5.3%
CCN(CC)CCN1C(=O)C(O)=C(C(C)=O)C1c1ccc(OC)c(OC)c1 (stereo unspecified)	-15.9%
Cn1c(=O)cc(NCc2ccccc2)[nH]c1=O	-8.6%
Cc1ccc2cc(CNC(C)(C)C)c(=O)[nH]c2c1	7.6%
CCc1c(C)c(C#N)c2nc3ccccc3n2c1-n1nc(C)cc1C	-5.3%
COCc1cc(C)nc(SCC(=O)Nc2ccc(C)c(C)c2)c1C#N	-5.4%
CCc1nc2c(sc3nc(N4CCOCC4)c4c(c32)CC(C)(C)OC4)c(=O)o1	-2%
CN(C)CCCN1C(=O)C(=O)/C(=C(/O)c2ccccc2)C1c1ccccn1 (stereo unspecified)	8.4%
CCOc1ccc(-c2nnc3sc(-c4ccccc4OC)nn23)cc1	1.2%
CCOc1ccc(C2=Nn3c(nnc3-c3cccnc3)SC2)cc1	2.1%
CCOc1ccc(C2=Nn3c(nnc3-c3ccccn3)SC2)cc1	2.6%
COc1ccc(OC)c(C2=Nn3c(nnc3-c3ccco3)SC2)c1	-10.8%
c1ccc(C2=Nn3c(nnc3-c3ccccn3)SC2)cc1	-9.2%
Cc1cccc(-c2nnc3n2N=C(c2ccccc2)CS3)c1	13.9%
COc1ccc(C2=Nn3c(nnc3-c3ccccn3)SC2)cc1OC	2.3%
COc1ccc(C2=Nn3c(nnc3-c3cccnc3)SC2)cc1OC	-8.2%
CC1(C)CC(=O)C2=C(C1)N(CC1CCCO1)C(=O)C2(O)C(F)(F)F (stereo unspecified)	7.7%
COc1ccc(-c2nc3n(n2)C(=O)CC(c2ccco2)S3)cc1 (stereo unspecified)	-1.6%
Cc1cc(NCC2CCCO2)n2c(nc3ccccc32)c1C#N (stereo unspecified)	15.2%
CCOC(=O)NC(Nc1sc2c(c1C(N)=O)CCCC2)(C(=O)OCC)C(F)(F)F (stereo unspecified)	2.5%
CC(C)c1cc(NCCN2CCOCC2)n2c(nc3ccccc32)c1C#N	14.6%

Structure (SMILES)	inhibition
O=P(Cc1nnco1)(c1ccccc1)c1ccccc1	1%
CC(=O)Oc1ccccc1C1OCCN1C(C)=O (stereo unspecified)	-17.2%
Cc1ccc2nc(C(F)(F)F)c(C#N)c(N)c2c1	11.8%
C/C(NC(=O)c1ccccc1F)=C1\C(=O)C[C@@H]2[C@H]1C2(C)C	-12.7%
Cc1ccc(S(=O)(=O)NC(=O)NCc2ccc3c(c2)OCO3)cc1	7.5%
CCN=C1SC(C(=O)Nc2ccc(Cl)c(Cl)c2)CC(=O)N1CC (stereo unspecified)	-3.4%
O=C(OCCN1CCOCC1)c1ccc(OCCN2CCOCC2)cc1	-3.3%
Cn1c(/C(C#N)=C/Nc2ccccn2)nc2ccccc21	-8.5%
Cc1cc(=O)oc(C)c1C(=O)NC12CC3CC(CC(C3)C1)C2	0.6%
COc1ccc2c(c1OC)C(=O)OC2C1c2c(cc3c(c2OC)OCO3)CCN1C (stereo unspecified)	2.6%
O=C(O)CC(C(=O)OCC1CCCO1)N1CCOCC1 (stereo unspecified)	11.6%
COc1nc(N(C)S(=O)(=O)c2ccc(C)cc2)nc(C)c1Cl	2.3%
COc1cccc(OC)c1-c1nn2c(-c3ccco3)nnc2s1	-5.6%
Cc1ccc2[nH]c(CCN(C)C)c(CC#N)c2c1	-1%
CC(=O)Nc1ccc(Oc2ccc3nc(C)[nH]c3c2)cc1	6.6%
Cn1c(=O)oc2cc(C(=O)c3ccccc3)ccc21	-2.2%
CCC(=O)Nc1nc(C)c(Oc2ccccc2)c(=O)[nH]1	-13.8%
Cn1c(=O)n(C)c2cc(C(=O)c3ccccc3)ccc21	-1.7%
CN1CCc2c(sc3ncn4nc(-c5ccccc5O)nc4c23)C1	2.9%
CSc1cc(C)nc(N(C)C(C)=O)n1	-4.8%
CC1(c2cnc(Nc3ccccc3)s2)CCC(=O)O1 (stereo unspecified)	3.7%
CC1CN(c2oc(-c3ccccc3Cl)nc2C#N)CC(C)O1 (stereo unspecified)	-11.7%
COc1ccc(/C(O)=C2/C(=O)C(=O)N(CCCN(C)C)C2c2ccccc2)cc1Cl (stereo unspecified)	9.5%
COc1cccc(C2/C(=C(\O)c3ccc4c(c3)OCCO4)C(=O)C(=O)N2CCCN(C)C)c1OC (stereo unspecified)	-10.5%
C=CCn1cnc2c(c1=O)c1nc3ccccc3nc1n2-c1ccc(Cl)cc1	-1.6%
CCCCOC(=O)CSC1=C(C#N)C(c2ccc3c(c2)OCO3)CC(=O)N1 (stereo unspecified)	6.5%

Structure (SMILES)	inhibition
CCCOC(=O)CSC1=C(C#N)C(c2ccc3c(c2)OCO3)CC(=O)N1 (stereo unspecified)	29.3%
CSc1nc2[nH]c3c(c2c2nnnn12)CCCC3	1.2%
CC(=O)Nc1cccc(NC(=O)CSc2nc(C)c(C)c(C)c2C#N)c1	-4.8%
COc1cc(C2C3C(=O)N(c4ccc(F)cc4)C(=O)C3ON2c2ccccc2)ccc1O (stereo unspecified)	2.1%
CCCCNc1nc2c(c(=O)n(C)c(=O)n2C)n1Cc1cccc(OC)c1	35.2%
COc1cccc(Cn2c(NCC(C)C)nc3c2c(=O)n(C)c(=O)n3C)c1	10.8%
CN(C)CCNC(=O)C12CC3(C)CC(C)(CC(C)(C3)C1)C2	-4.1%
CCOc1cccc(NC(=O)C2CC(=O)NC(=Nc3ccccc3)S2)c1 (stereo unspecified)	15.4%
Cn1c(=O)[nH]c(=O)c2c1nc(Br)n2CCSc1nnnn1-c1ccccc1	-0.6%
ClC(Br)=C(n1cnc2ccccc21)n1cnc2ccccc21	3.1%
CC(=O)CCn1c(=O)n(CCC(C)=O)c(=O)n(CCC(C)=O)c1=O	4%
Clc1ccc2c(c1)C(N1CCNCC1)=Nc1ccccc1O2	2.2%
CN1CCN(C2=Nc3ccccc3Oc3ccc(Cl)cc32)CC1	2.6%
CC(C)CNC(=O)c1c(N)n(/N=C/c2cccnc2)c2nc3ccccc3nc12	-0.2%
COc1cccc(C2C(C(=O)c3sc(C)nc3C)=C(O)C(=O)N2CCN2CCOCC2)c1OC (stereo unspecified)	3.5%
CN(C)c1oc(-c2cccs2)nc1C#N	5.5%
COc1ccc(-n2c(=O)c3c4c(sc3n3c(C)nnc23)CC(C)CC4)cc1 (stereo unspecified)	-5%
COc1ccc(Nc2nc(Nc3ccc(OC)cc3)nc(-n3[nH]c(=O)c(C)c3C)n2)cc1	4.5%
COc1ccc(Nc2cc(C)nc3ccccc23)cc1	6.3%
Cc1[nH]c2ccc(F)cc2c(=O)c1SC(F)(F)C(F)C(F)(F)F (stereo unspecified)	1.9%
COc1ccc(C(=O)c2oc3nc(C)cc(C)c3c2N)cc1	-3.3%
C=CCn1c(SCc2c(F)c(F)c(F)c(F)c2F)nc(O)cc1=O	-3.4%
CC(C)C(C(=O)Nc1ncn[nH]1)N1C(=O)c2ccccc2C1=O (stereo unspecified)	1%
